Measured values: PubChem BioAssay (Tox21)
Unmarked numbers belong to inactive results. Inconclusive results are not listed. Entries that show only a call come without a potency. Activity calls are given as the source filed them. Unless noted, calls come from the whole dose curve; as a rule, active = well fitted curve in the direction sought with a large enough effect in the repeat runs; inconclusive = weak or mixed curves; inactive = no such curve, though single readings can be large; an effect the other way counts as inactive or inconclusive. Positions of bridges follow the written chain, without caps; N, C: chain ends. Non-standard residues stand in square brackets, D forms with d. Residues, ends and D or L forms follow the SMILES beside them. hArg = N=C(N)NCCCC[C@H](N)C(=O)O; Mpa = O=C(O)CCS

Columns and labels:
[1] = A CellTox Green Cytotoxicity Assay to monitor cytotoxicity in HepG2 cells - 16 hour (AID 1224876); note: nearly all actives have a fitted effect of over 45% in size
Summary of the method: (§1)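 Continuous culture of HepG2 cells with a membrane-impermeant DNA dye; rising fluorescence marks dead cells. Compound exposure lasted up to 40 h at 37 C, with reads every 8 h from 0 h.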

[2] = qHTS RealTime-Glo MT Cell Viability Assay in HepG2 cells - 32 hour (AID 1224877); note: nearly all actives have a fitted effect of over 55% in size
Summary of the method: (§2)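 Tox21 10K library screened in qHTS format on HepG2 cells carrying RealTime-Glo reagents. Compounds were added after a 5 h preincubation, and the luminescent signal from continuous culture was measured repeatedly during 40 h treatment.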

[3] = A CellTox Green Cytotoxicity Assay to monitor cytotoxicity in HepG2 cells - 24 hour (AID 1224878); note: nearly all actives have a fitted effect of over 45% in size
Summary of the method: as §1

[4] = A CellTox Green Cytotoxicity Assay to monitor cytotoxicity in HepG2 cells - 40 hour (AID 1224879); note: nearly all actives have a fitted effect of over 40% in size
Summary of the method: as §1

[5] = qHTS RealTime-Glo MT Cell Viability Assay in HEK293 cells - 0 hour (AID 1224880); note: top concentration of the series differs between compounds; nearly all actives have a fitted effect of over 45% in size
Summary of the method: (§3)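 qHTS format; HEK293 cells with NanoLuc/prosubstrate reagent, 37 C/5% CO2 for 5 h pre-dosing; compounds 23 nL in DMSO; luminescence at each time point reflects viable cells.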

[6] = A CellTox Green Cytotoxicity Assay to monitor cytotoxicity in HEK293 cells - 32 hour (AID 1224881); note: nearly all actives have a fitted effect of over 40% in size; note: potency is the fitted concentration of half-maximal effect
Summary of the method: (§4)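 Each value comes from one timepoint of a single continuous run in which HEK293 cells with CellTox Green were exposed to compound for up to 40 h at 37 C, dye fluorescence rising with cell death.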

[7] = A CellTox Green Cytotoxicity Assay to monitor cytotoxicity in HepG2 cells - 32 hour (AID 1224883); note: nearly all actives have a fitted effect of over 50% in size
Summary of the method: as §1

[8] = qHTS RealTime-Glo MT Cell Viability Assay in HepG2 cells - 16 hour (AID 1224885); note: nearly all actives have a fitted effect of over 50% in size
Summary of the method: as §2

[9] = qHTS RealTime-Glo MT Cell Viability Assay in HEK293 cells - 24 hour (AID 1224886); note: top concentration of the series differs between compounds; nearly all actives have a fitted effect of over 50% in size
Summary of the method: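 Luminescence generated by NanoLuc from substrate produced by living HEK293 cells served as the viability signal. Each value reflects the reading at its stated time point during continuous 40 h compound exposure at 37 C.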

[10] = qHTS RealTime-Glo MT Cell Viability Assay in HEK293 cells - 8 hour (AID 1224887); note: top concentration of the series differs between compounds; nearly all actives have a fitted effect of over 50% in size
Summary of the method: as §3

[11] = A CellTox Green Cytotoxicity Assay to monitor cytotoxicity in HEK293 cells - 16 hour (AID 1224888); note: nearly all actives have a fitted effect of over 35% in size
Summary of the method: as §4

[12] = qHTS RealTime-Glo MT Cell Viability Assay in HepG2 cells - 0 hour (AID 1224889); note: nearly all actives have a fitted effect of over 50% in size
Summary of the method: as §2

[13] = A CellTox Green Cytotoxicity Assay to monitor cytotoxicity in HepG2 cells - 8 hour (AID 1224890); note: nearly all actives have a fitted effect of over 45% in size
Summary of the method: as §1

[14] = qHTS assay to identify small molecule antagonists of the estrogen receptor alpha (ER-alpha) signaling pathway using the BG1 cell line in the presence of 0.1 nM 17-beta-estradiol - cell viability counter screen (AID 1259241); note: nearly all actives have a fitted effect of over 40% in size
Summary of the method: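 Following 5 days in phenol red-free medium with charcoal-stripped serum, VM7Luc4E2 cells received test compounds alongside 0.1 nM 17beta-estradiol (final) at 37C for 22 hr. Live cells were then quantified via protease-substrate fluorescence.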

[15] = qHTS assay to identify small molecule antagonists of the androgen receptor (AR) signaling pathway using the MDA cell line in the presence of 0.5 nM R1881 - cell viability counter screen (AID 1259242); note: nearly all actives have a fitted effect of over 45% in size
Summary of the method: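 Fluorescence from CellTiter-Fluor, which reports protease activity of live cells, was read 30 min after reagent addition to MDA-kb2 cells that had been incubated 16 hr with compound and 0.5 nM R1881.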

[16] = molecular target: Estrogen receptor (Homo sapiens) (UniProt P03372); experiment: qHTS assay to identify small molecule antagonists of the estrogen receptor alpha (ER-alpha) signaling pathway using the BG1 cell line in the presence of 0.1 nM 17-beta-estradiol (AID 1259244); note: nearly all actives have a fitted effect of over 50% in size
Sequence of Estrogen receptor (Homo sapiens) (P03372 whole entry, looked up): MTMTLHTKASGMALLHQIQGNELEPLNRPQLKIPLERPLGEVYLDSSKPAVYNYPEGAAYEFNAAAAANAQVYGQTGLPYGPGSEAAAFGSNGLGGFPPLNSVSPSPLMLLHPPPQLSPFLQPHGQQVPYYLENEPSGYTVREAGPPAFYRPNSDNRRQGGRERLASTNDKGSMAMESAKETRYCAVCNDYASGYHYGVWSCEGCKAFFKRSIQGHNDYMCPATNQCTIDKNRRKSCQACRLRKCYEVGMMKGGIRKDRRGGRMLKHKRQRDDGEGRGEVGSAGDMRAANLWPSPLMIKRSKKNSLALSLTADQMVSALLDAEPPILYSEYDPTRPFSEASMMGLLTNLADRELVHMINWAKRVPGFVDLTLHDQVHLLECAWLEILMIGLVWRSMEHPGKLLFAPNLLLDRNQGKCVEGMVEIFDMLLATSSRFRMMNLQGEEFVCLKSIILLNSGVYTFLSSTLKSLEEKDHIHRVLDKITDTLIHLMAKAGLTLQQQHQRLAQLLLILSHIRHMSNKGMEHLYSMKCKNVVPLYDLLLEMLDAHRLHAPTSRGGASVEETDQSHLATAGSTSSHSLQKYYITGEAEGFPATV
Summary of the method: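 Quantitative high-throughput screen in VM7Luc4E2 cells: compound plus 0.1 nM E2 (final), 22 h, 37C, 5% CO2; ONE-Glo added, 30 min room temperature, luminescence measured.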

[17] = A CellTox Green Cytotoxicity Assay to monitor cytotoxicity in HEK293 cells - 8 hour (AID 1224884); note: nearly all actives have a fitted effect of over 35% in size
Summary of the method: as §4

[18] = A CellTox Green Cytotoxicity Assay to monitor cytotoxicity in HepG2 cells - 0 hour (AID 1224882); note: nearly all actives have a fitted effect of over 35% in size
Summary of the method: as §1

[19] = qHTS assay to identify small molecule phospholipidosis (PLD) inducers (AID 1259344; active = well fitted curve in the direction sought with a large enough effect; an effect the other way counts as inactive or inconclusive)
Summary of the method: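 Phospholipidosis is scored by imaging LipidTOX-stained pits in HepG2 cells exposed to compound for 24 h at 37 C; pit counts and integrated intensities per well and per cell serve as outputs.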

[20] = molecular target: Androgen receptor (Homo sapiens) (UniProt P10275); experiment: qHTS assay to identify small molecule antagonists of the androgen receptor (AR) signaling pathway using the MDA cell line in the presence of 0.5 nM R1881 (AID 1259243); note: nearly all actives have a fitted effect of over 50% in size
Sequence of Androgen receptor (Homo sapiens) (P10275 whole entry, looked up): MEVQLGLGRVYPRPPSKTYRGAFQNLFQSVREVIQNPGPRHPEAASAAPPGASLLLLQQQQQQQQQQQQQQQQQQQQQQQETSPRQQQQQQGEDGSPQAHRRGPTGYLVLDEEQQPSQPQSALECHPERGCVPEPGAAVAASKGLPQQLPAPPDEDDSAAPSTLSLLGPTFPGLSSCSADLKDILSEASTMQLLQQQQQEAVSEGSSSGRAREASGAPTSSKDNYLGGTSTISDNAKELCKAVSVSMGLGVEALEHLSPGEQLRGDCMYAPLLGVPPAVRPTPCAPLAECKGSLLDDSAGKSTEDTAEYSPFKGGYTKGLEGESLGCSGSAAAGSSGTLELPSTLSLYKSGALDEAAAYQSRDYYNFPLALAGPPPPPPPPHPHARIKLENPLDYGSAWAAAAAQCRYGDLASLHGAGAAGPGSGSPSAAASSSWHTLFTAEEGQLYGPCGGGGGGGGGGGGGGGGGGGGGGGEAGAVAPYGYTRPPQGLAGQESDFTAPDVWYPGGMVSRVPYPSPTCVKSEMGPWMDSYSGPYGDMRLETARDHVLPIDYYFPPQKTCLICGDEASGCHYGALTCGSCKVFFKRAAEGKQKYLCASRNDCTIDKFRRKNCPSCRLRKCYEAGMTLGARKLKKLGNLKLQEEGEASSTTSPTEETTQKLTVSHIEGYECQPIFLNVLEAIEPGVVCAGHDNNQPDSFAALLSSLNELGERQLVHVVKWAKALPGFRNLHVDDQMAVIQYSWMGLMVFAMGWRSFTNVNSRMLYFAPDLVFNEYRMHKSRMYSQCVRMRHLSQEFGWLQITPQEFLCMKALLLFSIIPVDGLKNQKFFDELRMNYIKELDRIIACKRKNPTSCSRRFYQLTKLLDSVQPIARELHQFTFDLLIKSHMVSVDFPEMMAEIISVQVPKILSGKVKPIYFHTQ
Summary of the method: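 Inhibition of R1881 (0.5 nM final) induced reporter signal was measured in human MDA-kb2 cells; note the MMTV promoter also responds to GR. Exposure lasted 16 hr at 37C.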

O=C1OCCO1
Potency [1]: inactive | outcome [2]: inactive | Potency [3]: inactive | Potency [4]: inactive | Potency [5]: inactive | Potency [6]: 0.366 µM (active) | Potency [7]: inactive | outcome [8]: inactive | Potency [9]: inactive | Potency [10]: inactive | Potency [11]: inactive | Potency [12]: inactive | Potency [13]: inactive | outcome [14]: inactive | outcome [15]: inactive | outcome [16]: inactive

CC1=NN(c2ccc(S(=O)(=O)O)cc2)C(=O)C1
Potency [1]: inactive | outcome [2]: inactive | Potency [3]: inactive | Potency [4]: inactive | Potency [5]: inactive | Potency [6]: inactive | Potency [7]: inactive | Potency [17]: inactive | outcome [8]: inactive | Potency [9]: inactive | Potency [11]: inactive | Potency [12]: inactive | Potency [13]: inactive | outcome [14]: inactive | outcome [15]: inactive

CC1(C)Oc2ccc(C#N)cc2[C@@H](N2CCCC2=O)[C@@H]1O
Potency [1]: inactive | outcome [2]: inactive | Potency [3]: inactive | Potency [4]: inactive | Potency [5]: inactive | Potency [6]: inactive | Potency [18]: inactive | Potency [17]: inactive | outcome [8]: inactive | Potency [9]: inactive | Potency [10]: inactive | Potency [11]: inactive | Potency [12]: inactive | Potency [13]: inactive | outcome [14]: inactive | outcome [15]: inactive | outcome [16]: inactive | outcome [19]: inactive

CC(C)NC(=O)c1ccc(C=O)cc1
Potency [1]: inactive | outcome [2]: inactive | Potency [3]: inactive | Potency [4]: inactive | Potency [5]: inactive | Potency [18]: inactive | Potency [7]: inactive | Potency [17]: inactive | outcome [8]: inactive | Potency [9]: inactive | Potency [10]: inactive | Potency [11]: inactive | Potency [13]: inactive | outcome [14]: inactive | outcome [15]: inactive | Potency [20]: inactive | outcome [16]: inactive

CCOC(=O)CC1(C)OCC(C)O1 (centres undefined)
Potency [1]: inactive | outcome [2]: inactive | Potency [3]: inactive | Potency [4]: inactive | Potency [5]: inactive | Potency [6]: inactive | Potency [7]: inactive | Potency [17]: inactive | outcome [8]: inactive | Potency [9]: inactive | Potency [10]: inactive | Potency [11]: inactive | Potency [12]: inactive | Potency [13]: inactive | outcome [14]: inactive | outcome [15]: inactive | outcome [16]: inactive

CCOc1cccc(N)c1
Potency [1]: inactive | outcome [2]: inactive | Potency [3]: inactive | Potency [4]: inactive | Potency [5]: inactive | Potency [6]: inactive | Potency [7]: inactive | Potency [17]: inactive | outcome [8]: inactive | Potency [9]: inactive | Potency [10]: inactive | Potency [11]: inactive | Potency [13]: inactive | outcome [14]: inactive | outcome [15]: inactive | outcome [16]: inactive

OC[C@@H](O)C(O)[C@@H](O)CO (some centres undefined)
Potency [1]: inactive | outcome [2]: inactive | Potency [3]: inactive | Potency [4]: inactive | Potency [5]: inactive | Potency [6]: inactive | Potency [18]: inactive | Potency [17]: inactive | outcome [8]: inactive | Potency [9]: inactive | Potency [10]: inactive | Potency [11]: inactive | Potency [13]: inactive | outcome [14]: inactive | outcome [15]: inactive

NC(=O)[C@@H]1CSSCCC(=O)N[C@@H](CCCCN=C(N)N)C(=O)NCC(=O)N[C@@H](CC(=O)O)C(=O)N[C@@H](Cc2c[nH]c3ccccc23)C(=O)N2CCC[C@H]2C(=O)N1 ([Mpa][hArg]GDWPC-NH2; disulfide 1-7)
Potency [1]: inactive | outcome [2]: inactive | Potency [3]: inactive | Potency [4]: inactive | Potency [5]: inactive | Potency [18]: inactive | Potency [7]: inactive | Potency [17]: inactive | outcome [8]: inactive | Potency [9]: inactive | Potency [10]: inactive | Potency [11]: inactive | Potency [12]: inactive | Potency [13]: inactive | outcome [14]: inactive | outcome [15]: inactive | outcome [16]: inactive | outcome [19]: inactive

CCN(CC)CCN
Potency [1]: inactive | outcome [2]: inactive | Potency [3]: inactive | Potency [4]: inactive | Potency [5]: inactive | Potency [6]: inactive | Potency [18]: inactive | Potency [17]: inactive | outcome [8]: inactive | Potency [10]: inactive | Potency [11]: inactive | Potency [12]: inactive | Potency [13]: inactive | outcome [14]: inactive | outcome [15]: inactive | outcome [16]: inactive

O=C(O)CSCC(=O)NC1CCSC1=O (centres undefined)
Potency [1]: inactive | outcome [2]: inactive | Potency [3]: inactive | Potency [4]: inactive | Potency [5]: inactive | Potency [18]: inactive | Potency [7]: inactive | Potency [17]: inactive | outcome [8]: inactive | Potency [9]: inactive | Potency [10]: inactive | Potency [11]: inactive | Potency [13]: inactive | outcome [14]: inactive | outcome [15]: inactive | Potency [20]: inactive | PLD induction [19]: 5.58% [at 7.66 µM]

O=C1CCCCO1
Potency [1]: inactive | outcome [2]: inactive | Potency [3]: inactive | Potency [4]: inactive | Potency [5]: inactive | Potency [18]: inactive | Potency [7]: inactive | Potency [17]: inactive | outcome [8]: inactive | Potency [9]: inactive | Potency [10]: inactive | Potency [11]: inactive | Potency [13]: inactive | outcome [14]: inactive | outcome [15]: inactive | outcome [16]: inactive

NCC1(Cc2noc(=O)[nH]2)CCCCC1
Potency [1]: inactive | outcome [2]: inactive | Potency [3]: inactive | Potency [4]: inactive | Potency [5]: inactive | Potency [6]: inactive | Potency [18]: inactive | outcome [8]: inactive | Potency [9]: inactive | Potency [10]: inactive | Potency [11]: inactive | Potency [12]: inactive | Potency [13]: inactive | outcome [14]: inactive | outcome [15]: inactive | outcome [16]: inactive

ONc1ccccc1
Potency [1]: inactive | outcome [2]: inactive | Potency [3]: inactive | Potency [4]: inactive | Potency [5]: inactive | Potency [18]: inactive | Potency [7]: inactive | Potency [17]: inactive | outcome [8]: inactive | Potency [9]: inactive | Potency [11]: inactive | Potency [12]: inactive | Potency [13]: inactive | outcome [14]: inactive | outcome [15]: inactive | outcome [16]: inactive

C=CCOC(=O)CCCCCC
Potency [1]: inactive | outcome [2]: inactive | Potency [3]: inactive | Potency [4]: inactive | Potency [5]: inactive | Potency [18]: inactive | Potency [7]: inactive | Potency [17]: inactive | outcome [8]: inactive | Potency [9]: inactive | Potency [10]: inactive | Potency [11]: inactive | Potency [13]: inactive | outcome [14]: inactive | outcome [15]: inactive | Potency [20]: inactive

CCCC(CC)c1ccccc1 (centres undefined)
Potency [1]: inactive | outcome [2]: inactive | Potency [3]: inactive | Potency [4]: inactive | Potency [5]: inactive | Potency [6]: inactive | Potency [17]: inactive | outcome [8]: inactive | Potency [9]: inactive | Potency [11]: inactive | Potency [12]: inactive | Potency [13]: inactive | outcome [14]: inactive | outcome [15]: inactive | outcome [16]: inactive
